Measurements as given in PubChem BioAssay.

Key:
[1] = target: Tumor necrosis factor receptor superfamily member 10B (Homo sapiens) (UniProt O14763); assay: viability loss of caspase-8 NB7 cells with TRAIL – with/without TRAIL, luminescence panel, confirmation (AID 651596); conditions: NB7 neuroblastoma + caspase-8, TRAIL sensitization, NB7 Caspase-8, with TRAIL, mean of runs, at 10 µM, stronger effect = higher value
[2] = as above; conditions: NB7 neuroblastoma + caspase-8, without TRAIL, NB7 Caspase-8, without TRAIL, mean of runs, at 10 µM

Sequence of Tumor necrosis factor receptor superfamily member 10B (Homo sapiens) (O14763 whole entry, looked up): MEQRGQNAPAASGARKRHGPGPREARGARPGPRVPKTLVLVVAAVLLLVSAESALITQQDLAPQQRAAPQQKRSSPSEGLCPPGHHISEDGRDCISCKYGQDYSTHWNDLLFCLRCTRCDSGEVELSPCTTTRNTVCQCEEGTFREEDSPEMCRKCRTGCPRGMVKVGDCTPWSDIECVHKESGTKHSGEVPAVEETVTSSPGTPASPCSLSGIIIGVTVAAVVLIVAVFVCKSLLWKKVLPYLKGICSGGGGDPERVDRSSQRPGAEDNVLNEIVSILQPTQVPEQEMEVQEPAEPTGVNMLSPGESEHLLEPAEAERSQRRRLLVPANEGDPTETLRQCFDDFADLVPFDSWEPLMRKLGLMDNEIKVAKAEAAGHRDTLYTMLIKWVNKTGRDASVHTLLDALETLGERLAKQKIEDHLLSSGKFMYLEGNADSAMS

| SMILES | activity [1] [%] | activity [2] [%] |
| --- | --- | --- |
| Fc1ccc(-c2nnc(-c3ccc(Cl)cc3Cl)o2)cc1 | 85.4 | 84.5 |
| COc1ccc(-c2cc3nc[nH]c(=O)c3s2)cc1 | 61.5 | 58.2 |
| COc1ccc(C(=O)Nc2ccc3[nH]ccc3c2)cc1 | 95.1 | 95.3 |
| COc1cc2c(cc1OC)C(c1ccccc1)N(C(=O)CCl)CC2 (stereo not given) | 98.3 | 92.4 |
| C(=Cc1c[nH]c2ccccc12)c1ccc2ccccc2n1 | 61.1 | 52.8 |
| O=C1c2cc(F)ccc2-n2c1nc1ccccc1c2=O | 32.5 | 25.7 |
| C=CCN=c1scc(-c2ccccc2)n1/N=C/c1ccccn1 | 37.6 | 24.8 |
| Cc1ccc(/C(N)=N/OC(=O)c2ccc(Cl)cc2Cl)cc1 | 97 | 96.7 |
| C=CCn1c2ccccc2c(=O)c2cc(C#CC3(O)CCCCC3)ccc21 | 83.7 | 79.7 |
| O=C(N/N=C/C(Cl)=C/c1ccccc1)c1ccccn1 | 61.2 | 42.8 |
| C#CCN(C[C@@H]1[C@@H](OC(=O)NCC2CCCCC2)[C@@H](OC(=O)NCC2CCCCC2)Cn2c(=O)ccc(=O)n21)S(=O)(=O)c1ccc(C)cc1 | 97.7 | 98.3 |
| CCN(CC(=O)N1CCc2ccccc2C1)S(=O)(=O)c1ccc2ccccc2c1 | 42.7 | 62.5 |
| CCC[C@H](CN[C@@H](CNC)[C@H](C)CC)NCCc1cc(C(F)(F)F)cc(C(F)(F)F)c1 | 65.7 | 96.1 |
| COc1ccc(C(C(=O)NC2CCCCC2)N(C(=O)CCl)c2ccc(Cl)cc2)cc1 (stereo not given) | 98.4 | 98.9 |
| Cc1nc2ccc(-c3nc4cc(N)ccc4o3)cc2[nH]1 | 59.7 | 57.4 |
